# Laboratory results as given in PubChem BioAssay (EPA / NIEHS).
# Values joined by “and” are separate entries in the source; they are usually repeats but may differ in a detail not shown here. Identical values can stand only once. The source holds several records for some structures; these can differ, active in one and inactive in another. Active and inactive are the calls of the source. How the source made its calls: active means hit-call score of the fitted dose curve at least 0.9, where 1 is the maximum; inactive means score below 0.9.
# Assay: BSK_SAg_PBMCCytotoxicity: PBMC Cytotoxicity Assessment in the BioMAP Diversity Plus: SAg Assay (AID 2283093);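 further: fitted both ways against DMSO so a hit may be loss or gain of signal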
# Details: primary human HUVEC with PBMC
# Description: BSK_SAg is a cell-based, multiplexed-readout assay that uses umbilical vein endothelium and peripheral blood mononuclear cells, a human vascular primary cell co-culture, with measurements taken at 24 hours after chemical dosing in a 96-well plate.BSK_SAg_PBMCCytotoxicity is an assay component measured in the BSK_SAg assay. It measures Alamar blue related to cell death using Alamar Blue Reduction technology.Data from the assay component BSK_SAg_PBMCCytotoxicity was analyzed into 1 assay endpoint. This assay endpoint, BSK_SAg_PBMCCytotoxicity, was analyzed with bidirectional fitting relative to DMSO as the negative control and baseline of activity. Using a type of viability reporter, gain or loss-of-signal activity can be used to understand changes in the viability. Furthermore, this assay endpoint can be referred to as a secondary readout, because this assay has produced multiple assay endpoints where this one serves a viability function. To generalize the intended target to other relatable targets, this assay endpoint is annotated to the cell cycle intended target family, where the subfamily is cytotoxicity.
# The levels of cell surface (or secreted, indicated by the prefix "s") biomarker endpoints were measured by ELISA. Overt cytotoxicity to cells in confluent adherent cultures (all systems other than the BT system) was assessed by measuring total protein levels using sulforhodamine B (SRB) staining in parallel cultures at the time of biomarker measurements, indicated as SRB endpoints. For proliferation assays for adherent cell types, individual cell types are cultured at sub-confluence and relative cell numbers quantified by SRB staining at time points optimized for each system (48 h: 3C and CASM3C systems; 72 h: BT and HDF3CGF systems; 96 h: SAg system). SRB was performed by staining cells with 0.1% SRB after fixation with 10% TCA and reading wells at 560 nm.Viability and proliferation of PBMC (T cells) was quantified by Alamar Blue reduction for the SAg and BT systems. For PBMC viability (referred to as PBMC Cytotoxicity within the assay endpoint names), cells were plated (75,000/well in a 96-well plate) and then chemical samples added for 1 h before addition of activators, SEB and TSST-1 (20 ng/mL final concentration each). Cells were incubated for 90 h. Then, Alamar Blue (20 uL/well) (Invitrogen, Cat DAL1100) was added for 6 h, and the plates were read with a fluorescence microplate reader at 546/580 nm (excitation/emission). For PBMC proliferation, cells were plated and activated as above but incubated for only 16 h prior to addition of Alamar Blue. Plates were read after 6 h.
SMILES,outcome,AC50
Nc1ccc2ccccc2c1,inactive,–
c1cc2c3c(cccc3c1)CC2,inactive,–
Nc1cc2c3c(c1)C(c1ccccc1)=N[C@@H](NC(=O)c1cccnc1)C(=O)N3CC2,inactive,–
c1ccc2c(c1)sc1ccccc12,inactive,–
CCCCc1ccccc1,inactive,–
Nc1ccc(Cl)cc1,inactive,–
CCOS(=O)(=O)OCC,inactive,–
O=[N+]([O-])c1ccccc1,inactive,–
CC(C)(C)c1ccccc1OP(=O)(Oc1ccccc1)Oc1ccccc1,–,33.2 µM (active)
OCC(F)(F)OC(F)(F)C(F)(F)OC(F)(F)C(F)(F)OC(F)(F)F,–,15.3 µM (active) and 21.2 µM (active)
NC(=O)C(F)(F)C(F)(F)F,inactive,–
O=c1ssc(Cl)c1Cl,–,4.21 µM (active)
CN(C)C(=O)Cl,inactive,–
CC(C)Nc1ccc(Nc2ccccc2)cc1,–,0.016 µM (active)
COCCOCCO,inactive,–
O=C(O)C(F)(F)OC(F)(F)C(F)(F)OC(F)(F)C(=O)O,inactive,–
C=CC(=O)OCC(F)(F)C(F)F,inactive,15.1 µM (active)
Cc1c([N+](=O)[O-])cc2c(c1[N+](=O)[O-])C(C)(C)CC2(C)C,–,15.3 µM (active)
O=S(=O)(F)C(F)(F)C(F)(F)C(F)(F)C(F)(F)C(F)(F)C(F)(F)C(F)(F)C(F)(F)F,inactive,–
CCCCCCCc1ccc(O)cc1,–,27.5 µM (active)

SMILES,outcome,AC50
ClC(Cl)=C(c1ccc(Cl)cc1)c1ccccc1Cl,–,10.9 µM (active)
O=C(O)C(F)(OC(F)(F)C(F)(F)C(F)(F)F)C(F)(F)F (stereo not given),inactive,–
CC(Cl)CN(C)C (stereo not given),inactive,–
CC(C)(C)OOC(C)(C)C,inactive,–
Cc1cccc(N)c1,inactive,–
O=[N+]([O-])c1ccc(Cl)c(Cl)c1,inactive,–
O=C(O)C=CC(F)(C(F)(F)F)C(F)(F)F,inactive,–
CCOP(=S)(OCC)SCSc1ccc(Cl)cc1,–,13 µM (active)
CCCCN(CCCC)N=O,inactive,–
ClC(Cl)c1ccccc1,inactive,–
CCC(C)(C)c1ccc(O)cc1,inactive,–
ClC(Cl)(Cl)c1ccccc1,inactive,–
Nc1ccc([N+](=O)[O-])cc1Cl,inactive,–
CCOP(=S)(OCC)SCS(=O)(=O)CC,inactive,–
[N-]=[N+]=[N-],inactive,–
CCNc1nc(Cl)nc(NC(C)(C)C)n1,inactive,–
CCCCN(CCCC)SN(C)C(=O)Oc1cccc2c1OC(C)(C)C2,–,25 µM (active)
CCOP(=S)(NC(C)C)Oc1ccccc1C(=O)OC(C)C (stereo not given),inactive,–
O=C(O)C(F)(F)OC(F)(F)C(F)(F)OC(F)(F)F,inactive,–
